PubChem BioAssay (NCATS)
Records with an inconclusive call do not appear. A call without a number means that no potency is given here. Activity calls are given as the source filed them. Calls come from the whole dose curve; as a rule, active = well fitted cell-killing curve with a large enough effect; inconclusive = small, poorly fitted or top-dose-only effect, or effect the other way; inactive = no such curve, though single readings can be large or run the other way.

experiment: Quantitative highthroughput screen to assess conditional lethalithy of SEM cells grown in Human Plasma-Like Medium with dialyzed fetal bovine serum (HPLM+ds) (AID 1963882); details: SEM B-ALL cells in HPLM+ds, CellTiter-Glo viability, 48 h; series mostly up to 45.8 µM; note: nearly all actives have a fitted effect of over 35% in size
Text: Assay Provider: Jason Cantor Ph.D.
Department of Biochemistry
University of Wisconsin-Madison, Madison, WI, USA
Chemical screening studies have identified drug sensitivities across hundreds of cancer cell lines but most putative therapeutics fail to translate. Discovery and development of drug candidates in models that more accurately reflect nutrient levels in human blood is a major challenge. Here we performed high-throughput screens in conventional versus Human Plasma-Like Medium (HPLM) to identify compounds that were "missed" when screening using the artificial culture condition. Sets of conditional anticancer compounds spanned phases of clinical development and included non-oncology drugs were assessed. […] We also traced conditional phenotypes for several chemotherapeutics to availability of HPLM-specific metabolites and confirmed others for compounds whose reported targets are encoded by nonessential genes. Our findings establish generalizable strategies for exploiting conditional lethality in HPLM to reveal therapeutic candidates and mechanisms of action in cancer cells.
Described herein are the results of each viability screens against three cell lines: NOMO1 (an acute myeloid leukemia cell line); P12-Ichikawa (a T-cell acute lymphoblastic leukemia); and SEM (a B-cell ALL). Each assay was screened using 3 different cell culture media: homemade human plasma-Like medium with 10% dialyzed fetal bovine serum (HPLM+ds); RPMI1640 with 10% untreated FBS and 5mM glucose (RPMI+s); and RPMI1640 with 10% dialyzed fetal bovine serum and 5 mM glucose (RPMI+ds).
PROTOCOL TABLE (as described by Inglese J, Shamu CE and Guy RK. 2007)
SEQUENCE No. (e.g., 1, 2, 3, etc.); […] (e.g., Cells, Incubation, Reagent, etc.); VALUE and DESCRIPTION.
1; Cells; 5 uL; white, solid bottom 1536-well Greiner assay plate.
2; Compounds; 23 nL; Kalypsis pin tool (Wako USA) equipped with a 1536-well pin head to transfer to the assay plates.
3; Incubation; 48 hours; 37C incubation.
4; Reagent; 3 uL; CellTiter Glo (Promega).
5; Incubation; 5 min, room temperature
6; Detection; Luminescence, Viewlux PerkinElmer.
NOTES (numbers refer to Sequence numbers above)
1. Briefly, 5 ul of cell reagent was dispensed using a Multidrop Combi Dispenser. The NOMO1 and SEM cells were plated at 500 cells/well and the P12-Ichikawa line at 1000 cells/well.
2. After seeding the cells, 23 nL of MIPE 4.1 library compounds (in DMSO) were added to each plate using a Kalypsys 1536 Pintool dispenser. Bortezomib at final concentration of […] and DMSO were added to each plate as positive and negative controls respectively. For each screen, MIPE 4.1 compounds were added over an eleven-point concentration range […] in 3-fold dilutions.
3. Each plate was covered with a stainless steel gasketed lid to prevent evaporation and incubated for 48 hour at 37C, 95% relative humidity, and 5% CO2.
4-5. Three microliter CellTilter-GloTM luminescent substrate mix (Promega) reagent was added to the assay plate and incubated at room temperature for 5 min.
6. The luminescence signal was measured using a ViewLux (PerkinElmer) multiplate reader with a 2 second exposure time per plate. Data for each compound were normalized as percent viability such that measurements for DMSO and the empty well controls in each plate were defined as 100% and 0%, respectively.
Potency is the fitted concentration of half-maximal effect.

SMILES	Potency
OC1CCC(Nc2ncc3nc(Nc4c(F)cc(F)cc4F)n([C@@H]4CCOC4)c3n2)CC1 (stereo not given in full)	inactive
CCN[C@H]1C[C@H](C)S(=O)(=O)c2sc(S(N)(=O)=O)cc21	inactive
NS(=O)(=O)c1cccc2c1C(=O)c1cccc(O)c1C2=O	6620 nM (active)
C[C@@H]1C[C@H]2[C@@H]3CCC4=CC(=O)C=C[C@]4(C)[C@@]3(Cl)[C@@H](O)C[C@]2(C)[C@@]1(OC(=O)c1ccco1)C(=O)CCl	inactive
COc1cc2ncnc(Nc3ccc(F)c(Cl)c3)c2cc1OCCCN1CCOCC1	38200 nM (active)
C[C@]12CC[C@H](O)CC1=CC[C@@H]1[C@H]2CC[C@]2(C)C(c3cccnc3)=CC[C@H]12	inactive
NC(=O)OCC(COC(N)=O)c1ccccc1	inactive
CC[C@H](NC(=O)[C@H](C)NC)C(=O)N1C[C@@H](O)C[C@H]1Cc1c(-c2[nH]c3cc(F)ccc3c2C[C@H]2C[C@H](O)CN2C(=O)[C@H](CC)NC(=O)[C@H](C)NC)[nH]c2cc(F)ccc12	inactive
CN[C@@H]1C[C@H]2O[C@@](C)([C@H]1OC)n1c3ccccc3c3c4c(c5c6ccccc6n2c5c31)C(=O)N[C@H]4O	332 nM (active)
CC(C)(CO)[C@@H](O)C(=O)NCCC(=O)O	inactive
COc1cc(C[C@@H](CO)[C@H](CO)Cc2ccc(O)c(OC)c2)ccc1O	inactive
Nc1ncnc2c1c(-c1cnc3[nH]ccc3c1)nn2C1CCCC1	5260 nM (active)
Nc1ccn(C2CO[C@H](CO)O2)c(=O)n1 (stereo not given in full)	inactive
Cc1cc(-c2nnc3n2CCCCC3)c(C)n1-c1ccccc1	inactive
CCN(C)C(=O)Oc1cccc([C@H](C)N(C)C)c1	inactive
CNC(=O)c1c(F)cccc1Nc1nc(Nc2cc3c(cc2OC)CCN3C(=O)CN(C)C)nc2[nH]ccc12	590 nM (active)
COc1c2occc2cc2ccc(=O)oc12	inactive
Cc1cccc(-c2[nH]c(C(C)(C)C)nc2-c2ccc3c(c2)OCO3)n1	8330 nM (active)
CON(C)C(=O)N1N=C(c2cc(F)ccc2F)S[C@@]1(CCCN)c1ccccc1	5.2 nM (active)
CC[C@@H]1C(=O)N(C)c2cnc(Nc3ccc(C(=O)NC4CCC(N5CCN(CC6CC6)CC5)CC4)cc3OC)nc2N1C(C)C (stereo not given in full)	29.6 nM (active)

SMILES	Potency
CC(=O)SCC(Cc1ccccc1)C(=O)NCC(=O)OCc1ccccc1 (stereo not given)	inactive
O=C(N[C@H](CO)[C@H](O)c1ccc([N+](=O)[O-])cc1)C(Cl)Cl	inactive
O=C(O)c1cn(C2CC2)c2cc(N3CCNCC3)c(F)cc2c1=O	16600 nM (active)
C=CC(=O)N1CCc2ccc(-n3c(=O)ccc4cnc5ccc(-c6cnn(C)c6)cc5c43)cc21	3320 nM (active)
COc1ccc(-c2coc3cc(O)ccc3c2=O)cc1	inactive
CN(NC(=O)CC(=O)NN(C)C(=S)c1ccccc1)C(=S)c1ccccc1	37.1 nM (active)
O=c1[nH]c(=O)n([C@H]2C[C@@H](O)[C@@H](CO)O2)cc1F	23.5 nM (active)
CN1CCC(=C2c3ccccc3C=Cc3ccccc32)CC1	inactive
COc1cc2c(Nc3ccc(Cl)c(Cl)c3F)ncnc2cc1OCC1C[C@@H]2CN(C)C[C@H]2C1	10500 nM (active)
Cc1ccc2c(c1)c1c(n2CCc2ccc(C)nc2)CCN(C)C1	inactive
NC(=O)c1cnccn1	inactive
Nc1nc(N)c2nc(-c3cccc(O)c3)c(-c3cccc(O)c3)nc2n1	10500 nM (active)
O=C1NC(=O)C(=Cc2cccc(C(F)(F)F)c2)S1	inactive
CNC(=O)CN1CCC(Oc2cc3c(Nc4cccc(Cl)c4F)ncnc3cc2OC)CC1	inactive
CC(C)(Sc1ccc(CCN(CCCCC2CCCCC2)C(=O)NC2CCCCC2)cc1)C(=O)O	inactive
C[C@@H](CN1CC(=O)NC(=O)C1)N1CC(=O)NC(=O)C1	93.5 nM (active)
Cc1cc2nc3c(=O)[nH]c(=O)nc-3n(CC(O)C(O)C(O)CO)c2cc1C (stereo not given)	inactive
COC(=O)[C@H](c1ccccc1Cl)N1CCc2sccc2C1	inactive
O=C1NC(=O)C(=Cc2ccc3nccnc3c2)S1	inactive
CC(C)(N)c1ccc(-c2nc3ccccc3nc2-c2ccccc2)cc1	46.9 nM (active)
